Consider nine molecules from publication PMC9911399, “Two distinct binding modes provide the RNA-binding protein RbFox with extraordinary sequence specificity”.

Numbering of substitutions follows the chain as printed; changes in the protein carry UniProt numbers. In all, about 16,000 sequences were measured (“ka relative to ugcaugu”: median about 0.0091, highest 2% from about 0.032 on). What follows is part of a selection rich in the highest values, with near analogues and random picks from the rest.

The labels stand for the following.
T1: RBFOX1 RRM (Homo sapiens, UniProt Q9NWB1 109-208)
T1 sequence: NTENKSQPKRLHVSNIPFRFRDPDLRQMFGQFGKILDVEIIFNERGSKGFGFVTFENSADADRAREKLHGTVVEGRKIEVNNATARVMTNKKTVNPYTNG

B1: UGAUUCG (DNA:RNA)
RNA: GGGAGACCGGAAUUCAGAUUGUCCUGAUUCGUUAAAUCCCGUCGUAGCCACCA
DNA 1: CAATCTGAATTCCGGTCTCCC
DNA 2: TGGTGGCTACGACGGGATT
B2: GUGCUGA (DNA:RNA)
RNA: B1 RNA with U25G, G26U, A27G, U28C, C30G, G31A
DNA 1: CAATCTGAATTCCGGTCTCCC
DNA 2: TGGTGGCTACGACGGGATT
B3: UGAUGGC (DNA:RNA)
RNA: B1 RNA with U29G, C30G, G31C
DNA 1: CAATCTGAATTCCGGTCTCCC
DNA 2: TGGTGGCTACGACGGGATT
B4: CGGCUGA (DNA:RNA)
RNA: B1 RNA with U25C, A27G, U28C, C30G, G31A
DNA 1: CAATCTGAATTCCGGTCTCCC
DNA 2: TGGTGGCTACGACGGGATT
B5: GUCCUGA (DNA:RNA)
RNA: B1 RNA with U25G, G26U, A27C, U28C, C30G, G31A
DNA 1: CAATCTGAATTCCGGTCTCCC
DNA 2: TGGTGGCTACGACGGGATT
B6: UGGCUGC (DNA:RNA)
RNA: B1 RNA with A27G, U28C, C30G, G31C
DNA 1: CAATCTGAATTCCGGTCTCCC
DNA 2: TGGTGGCTACGACGGGATT
B7: UGGCUGA (DNA:RNA)
RNA: B1 RNA with A27G, U28C, C30G, G31A
DNA 1: CAATCTGAATTCCGGTCTCCC
DNA 2: TGGTGGCTACGACGGGATT
B8: UGCUGGC (DNA:RNA)
RNA: B1 RNA with A27C, U29G, C30G, G31C
DNA 1: CAATCTGAATTCCGGTCTCCC
DNA 2: TGGTGGCTACGACGGGATT
B9: CGGCUGC (DNA:RNA)
RNA: B1 RNA with U25C, A27G, U28C, C30G, G31C
DNA 1: CAATCTGAATTCCGGTCTCCC
DNA 2: TGGTGGCTACGACGGGATT

For this assay, the target named is T1, RBFOX1 RRM. As to the kind of experiment: EMSA; HiTS-Eq, 1 nM pool, 10 min; buffer printed only for the single-RNA assays: 10 mM Tris pH 7.5, 150 mM NaCl, 3.4 mM EDTA, 0.001% NP-40, 30 C. The following applies: tags: His6 N-terminal (pET28a); label: 5' 32P. The gist of the method: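 These values rest on relative association constants, computed from read-count changes of each RNA species versus the control reaction and normalised to the cognate motif. Reads came from free RNA recovered by 8% native PAGE after purified RbFox RRM (wild type or mutant) at increasing concentrations was equilibrated for 10 min in 50 µL with 1 nM of a 5′-radiolabelled pool with 7 randomized nucleotides and DNA-annealed flanks.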
Consider B1, for which the binding signal was 0.0228 KA relative to UGCAUGU.

B2: the binding signal is 0.0323 KA relative to UGCAUGU.

Consider B3, for which the binding signal is 0.0129 KA relative to UGCAUGU.

B4: the binding signal is 0.022 KA relative to UGCAUGU.

For the molecule B5, the binding signal is 0.0213 KA relative to UGCAUGU.

Consider B6, for which the binding signal was 0.0373 KA relative to UGCAUGU.

Consider B7, for which the binding signal was 0.036 KA relative to UGCAUGU.

For the molecule B8, the binding signal was 0.0238 KA relative to UGCAUGU.

Regarding B9, the binding signal is 0.018 KA relative to UGCAUGU.
